Laboratory results: PubChem BioAssay

Test system: not listed separately
Assay: compounds binding Alexa647 anti-His antibody – biochemical, small-molecule microarray, 635 nm fluorescence, artefact control for SMM control protein annotation, primary screen (AID 1128);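 further: score merges feature fluorescence with signal-to-noise for each printed compound spot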
Conditions: higher = more signal
Molecule COc1ccc(O[C@H]2C=C[C@@H](c3ccccc3)O[C@@H]2COC(=O)N2CCCCC2)cc1 has a composite z-score of -0.475.
Molecule CO[C@@H]1COC(=O)CC=C[C@@H](C)[C@H](OC)COC(=O)[C@H](COCc2ccccc2)NC(=O)CC=C[C@H]1C has a composite z-score of -1.36.
Molecule CO[C@@H]1COC(=O)[C@@H]2CCCN2C(=O)[C@@H](C)COC(=O)[C@H](COCc2ccccc2)NC(=O)CC=C[C@H]1C has a composite z-score of 0.284.
For CC(=O)OC[C@H]1O[C@H](CCON=C(C)CCN2CCc3nc(-c4ccccc4)c(-c4ccccc4)cc3C2)C=C[C@@H]1OC(C)=O, the composite z-score was -0.437.
In the case of CCCC[C@@H](O)C1=C(C)C[C@H]2C(=O)N(Cc3ccccc3)C(=O)[C@H]2[C@H]1CO, the composite z-score is reported as 0.314.
For O=C1[C@H]2[C@H]3[C@H](O)[C@H](O)CC(=NO[C@@H]4O[C@H](CO)[C@@H](O)[C@H](O)[C@H]4O)[C@H]3CC[C@H]2C(=O)N1C1CCCCC1, the composite z-score was 0.648.
Molecule COC(=O)C1=C(C)[C@@H](O)[C@@H](C)[C@H](c2c(OC)c(OC)c(C)c(OC)c2OC)O1 has a composite z-score of 0.174.
COc1ccc(-c2ccc3c(n2)CCCN3CC(O)CN2CCCc3nc(C)c(C)cc32)cc1 (configuration not stated) showed a composite z-score of 2.62.
CC(C)(C)OC(=O)CC[C@]1(C(=O)NCc2ccccc2)N=C(c2ccc(OCCCO)cc2)O[C@H]1c1ccccc1 gave a composite z-score of 1.99.
Molecule CC(=O)OC[C@H]1O[C@H](C#CCCCc2ccccc2)C=C[C@@H]1OC(C)=O has a composite z-score of 0.451.
CS(=O)(=O)CCOC(=O)C1=CC(CCCO)=CC(c2cccs2)N(Cc2cccc(OC(F)(F)F)c2)C=C1C(=O)OCCS(C)(=O)=O (configuration not stated) showed a composite z-score of 0.97.
For NCCCCCNC(=O)[C@@H]1C[C@@H]2C(=O)N3CCC[C@H]3C(=O)N2[C@@H]1c1cccc(OCCO)c1, the composite z-score was 1.83.
In the case of CC(C)=C1C(=O)C(c2ccccc2)=C2CN3C(=O)N(CCc4ccccc4)C(=O)[C@]3(Cc3ccc(F)cc3)[C@H]21, the composite z-score is reported as 1.59.
COc1ccc(COC(=O)NN=C2C[C@@H](O)[C@@H](O)[C@@H]3[C@@H]4C(=O)N(Cc5ccc6c(c5)OCO6)C(=O)[C@@H]4CC[C@@H]23)cc1 showed a composite z-score of -0.272.
Molecule CCOC(=O)C[C@H]1[C@H](OC(=O)c2ccc(C(=O)c3ccccc3)cc2)[C@@H](NC(=O)c2ccc(-c3ccccc3)cc2)c2cc(OCCCO)ccc2N1C(=O)c1ccc2ccccc2n1 has a composite z-score of 0.128.
Work on C[C@@H]1CC[C@H]2C(=O)O[C@H](COc3ccc(C(C)(C)C)cc3)CN2[C@H]1c1ccc(Br)cc1 yielded a composite z-score of 2.99.
Molecule CC(C)CON=C1C[C@@H](O)[C@@H](O)[C@@H]2[C@@H]3C(=O)N([C@@H](C)c4ccccc4)C(=O)[C@@H]3CC[C@H]12 has a composite z-score of 0.728.
Work on O=C1CCCC=C1C(O)CCOCc1ccccc1 (configuration not stated) yielded a composite z-score of -0.467.
For CCc1cccc(NC(=O)O[C@H]2[C@H](OC(=O)Nc3ccc4c(c3)OCO4)[C@@H](OC(=O)Nc3ccc4c(c3)OCO4)[C@@H](OC)O[C@@H]2CO)c1, the composite z-score was 0.646.
With O=C1[C@H]2[C@H]3[C@H](O)[C@H](O)CC(=NO[C@@H]4O[C@H](CO)[C@@H](O)[C@H](O)[C@H]4O)[C@@H]3CC[C@H]2C(=O)N1Cc1ccc2c(c1)OCO2 the composite z-score was 0.715.
With COC(=O)[C@H](C)NC(=O)[C@@H](C)CO the composite z-score was 0.548.
CC1CC/C=C\[C@H]2OC34C=CCN(Cn5nnc6ccccc65)C(=O)[C@H]3N(CCO)C(=O)[C@@H]4C2C(=O)O1 (some centres not stated) showed a composite z-score of 0.885.
With O=C1CCCC2OC12C(O)CCc1ccccc1 (configuration not stated) the composite z-score was 0.259.
Work on CO[C@@H]1COC(=O)[C@H](C)NC(=O)[C@@H](C)COC(=O)CCC[C@H]1C yielded a composite z-score of -0.356.
With CCN1C(=O)[C@H]2[C@H]3[C@H](O)[C@H](O)CC(=NOC[C@@H](C)[C@H](OCc4ccccc4)C(C)C)[C@@H]3CC[C@H]2C1=O the composite z-score was 0.0486.
O=C1[C@H]2[C@H]3[C@H](O)[C@H](O)CC(=NOCc4ccccc4)[C@@H]3CC[C@H]2C(=O)N1C1CCCCC1 showed a composite z-score of 0.157.

Test system: Human papillomavirus type 1a E7 protein (residues 1-88)
Assay: HPV1a E7 small-molecule binders, primary screen, biochemical, small-molecule microarray, residues 1-88, 635 nm (AID 1129)
Conditions: small-molecule microarray binding, fluorescence 635 nm; higher = more signal
In the case of CCOC(=O)CCN1C(=O)[C@H]2[C@H]3[C@H](O)[C@H](O)CC(=NOC[C@@H](O)COCc4ccco4)[C@@H]3CC[C@H]2C1=O, the composite z-score is reported as -0.0069.
Molecule COc1ccc([Si](C)(C)[C@H]2[C@H](CC(=O)N3CCC[C@H]3CO)O[C@@]3(C(=O)N(Cc4cccc(N5C(=O)COc6ccccc65)c4)c4ccccc43)[C@@H]2C)cc1 has a composite z-score of 0.885.
Molecule CC(=O)OC[C@H]1O[C@H](CCON=C(C)CCC(=O)OC[C@H]2O[C@H](C#Cc3ccccc3)C=C[C@@H]2Oc2ccc(C)cc2)C=C[C@@H]1OC(C)=O has a composite z-score of 0.125.
For CCOC(=O)[C@H](CC(C)C)NC(=O)CCC1CC(OC(=O)NCc2cccc3ccccc23)CC2(CCCC(COC(=O)NCCN3CCOCC3)O2)O1 (some centres not stated), the composite z-score was 1.17.
Molecule CN1C(=O)C2C=CC(C(O)C(c3ccccc3)c3ccccc3)N(NC(=O)OC(C)(C)C)C2C1=O (configuration not stated) has a composite z-score of 1.18.
In the case of Cc1cc2c(c(=O)o1)[C@H](O)[C@H]1O[C@H]1C2=O, the composite z-score is reported as -1.07.
With O=C(NN=C1C[C@@H](O)[C@@H](O)[C@@H]2[C@@H]3C(=O)N(c4cccc(Oc5ccccc5)c4)C(=O)[C@@H]3CC[C@@H]12)OCc1ccccc1 the composite z-score was 0.0508.
With COC(=O)C1=CCC(c2cccc(Cl)c2)O1 (configuration not stated) the composite z-score was 0.24.
NC(=O)NCC#Cc1ccc2c(c1)[C@]1(C(=O)N2)[C@H](c2ccc(O)cc2)N2[C@H](c3ccccc3)[C@H](c3ccccc3)OC(=O)[C@H]2[C@@H]1C(=O)N1CCCCCCC1 gave a composite z-score of 0.564.
With CC(C)[C@@H](OCc1ccccc1)[C@H](C)C=NOC[C@@H](C)[C@H](OCc1ccccc1)C(C)C the composite z-score was 0.289.
For COc1ccc(O[C@H]2C=C[C@@H](c3ccccc3)O[C@@H]2COC(=O)N2CCCCC2)cc1, the composite z-score was -1.23.
CO[C@@H]1COC(=O)CC=C[C@@H](C)[C@H](OC)COC(=O)[C@H](COCc2ccccc2)NC(=O)CC=C[C@H]1C showed a composite z-score of -2.53.
CO[C@@H]1COC(=O)[C@@H]2CCCN2C(=O)[C@@H](C)COC(=O)[C@H](COCc2ccccc2)NC(=O)CC=C[C@H]1C showed a composite z-score of 0.692.
CC(=O)OC[C@H]1O[C@H](CCON=C(C)CCN2CCc3nc(-c4ccccc4)c(-c4ccccc4)cc3C2)C=C[C@@H]1OC(C)=O showed a composite z-score of 0.0723.
CCCC[C@@H](O)C1=C(C)C[C@H]2C(=O)N(Cc3ccccc3)C(=O)[C@H]2[C@H]1CO gave a composite z-score of 0.0359.
In the case of O=C1[C@H]2[C@H]3[C@H](O)[C@H](O)CC(=NO[C@@H]4O[C@H](CO)[C@@H](O)[C@H](O)[C@H]4O)[C@H]3CC[C@H]2C(=O)N1C1CCCCC1, the composite z-score is reported as 1.16.
Molecule COC(=O)C1=C(C)[C@@H](O)[C@@H](C)[C@H](c2c(OC)c(OC)c(C)c(OC)c2OC)O1 has a composite z-score of 0.113.
Work on COc1ccc(-c2ccc3c(n2)CCCN3CC(O)CN2CCCc3nc(C)c(C)cc32)cc1 (configuration not stated) yielded a composite z-score of 0.478.
Work on CC(C)(C)OC(=O)CC[C@]1(C(=O)NCc2ccccc2)N=C(c2ccc(OCCCO)cc2)O[C@H]1c1ccccc1 yielded a composite z-score of 1.26.
Work on CC(=O)OC[C@H]1O[C@H](C#CCCCc2ccccc2)C=C[C@@H]1OC(C)=O yielded a composite z-score of 0.242.
In the case of CS(=O)(=O)CCOC(=O)C1=CC(CCCO)=CC(c2cccs2)N(Cc2cccc(OC(F)(F)F)c2)C=C1C(=O)OCCS(C)(=O)=O (configuration not stated), the composite z-score is reported as 1.03.
NCCCCCNC(=O)[C@@H]1C[C@@H]2C(=O)N3CCC[C@H]3C(=O)N2[C@@H]1c1cccc(OCCO)c1 showed a composite z-score of 0.689.
Work on CC(C)=C1C(=O)C(c2ccccc2)=C2CN3C(=O)N(CCc4ccccc4)C(=O)[C@]3(Cc3ccc(F)cc3)[C@H]21 yielded a composite z-score of -0.205.
For COc1ccc(COC(=O)NN=C2C[C@@H](O)[C@@H](O)[C@@H]3[C@@H]4C(=O)N(Cc5ccc6c(c5)OCO6)C(=O)[C@@H]4CC[C@@H]23)cc1, the composite z-score was -0.568.
With CCOC(=O)C[C@H]1[C@H](OC(=O)c2ccc(C(=O)c3ccccc3)cc2)[C@@H](NC(=O)c2ccc(-c3ccccc3)cc2)c2cc(OCCCO)ccc2N1C(=O)c1ccc2ccccc2n1 the composite z-score was 1.01.
Molecule C[C@@H]1CC[C@H]2C(=O)O[C@H](COc3ccc(C(C)(C)C)cc3)CN2[C@H]1c1ccc(Br)cc1 has a composite z-score of -0.701.
With CC(C)CON=C1C[C@@H](O)[C@@H](O)[C@@H]2[C@@H]3C(=O)N([C@@H](C)c4ccccc4)C(=O)[C@@H]3CC[C@H]12 the composite z-score was 1.17.
For O=C1CCCC=C1C(O)CCOCc1ccccc1 (configuration not stated), the composite z-score was -0.406.
For CCc1cccc(NC(=O)O[C@H]2[C@H](OC(=O)Nc3ccc4c(c3)OCO4)[C@@H](OC(=O)Nc3ccc4c(c3)OCO4)[C@@H](OC)O[C@@H]2CO)c1, the composite z-score was 1.25.
O=C1[C@H]2[C@H]3[C@H](O)[C@H](O)CC(=NO[C@@H]4O[C@H](CO)[C@@H](O)[C@H](O)[C@H]4O)[C@@H]3CC[C@H]2C(=O)N1Cc1ccc2c(c1)OCO2 showed a composite z-score of 0.782.
For COC(=O)[C@H](C)NC(=O)[C@@H](C)CO, the composite z-score was 1.2.
CC1CC/C=C\[C@H]2OC34C=CCN(Cn5nnc6ccccc65)C(=O)[C@H]3N(CCO)C(=O)[C@@H]4C2C(=O)O1 (some centres not stated) gave a composite z-score of 1.16.
O=C1CCCC2OC12C(O)CCc1ccccc1 (configuration not stated) showed a composite z-score of -0.0206.
Work on CO[C@@H]1COC(=O)[C@H](C)NC(=O)[C@@H](C)COC(=O)CCC[C@H]1C yielded a composite z-score of 0.0754.
For CCN1C(=O)[C@H]2[C@H]3[C@H](O)[C@H](O)CC(=NOC[C@@H](C)[C@H](OCc4ccccc4)C(C)C)[C@@H]3CC[C@H]2C1=O, the composite z-score was 0.472.
O=C1[C@H]2[C@H]3[C@H](O)[C@H](O)CC(=NOCc4ccccc4)[C@@H]3CC[C@H]2C(=O)N1C1CCCCC1 showed a composite z-score of -0.0419.
